# Screening data deposited in PubChem by National Center for Advancing Translational Sciences (NCATS).
# Only some compounds are listed: those with a hit (about 3.2% of all), similar ones and a draw of the others.
# FBPA coupling cs: counter-screen for Giardia aldolase inhibitors: coupling enzyme system. AID 2472. activity change, negative = inhibition, % at 58.2 µM, hits read low. coupling enzyme system counterscreen, AmpLite Red fluorescence. 290,000 tested, 0.67% active; in the data active means activity change below about -30%
#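 Fluorescence at 525 nm excitation and 598 nm emission measured inhibition of the coupled detection system without aldolase. Compounds (at 57.5 uM final) were preincubated 10 min at room temperature with coupling enzyme reagent before a 20 min substrate/AmpLite Red step.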
# VDR inh: blocks the human vitamin D receptor; P11473; VDR-SRC2-3 peptide fluorescence polarization, 2 h; Potency, µM, hits mostly inhibitors; 400,000 tested, 0.93% active; AID 504847
# Target sequence (P11473 whole entry, looked up): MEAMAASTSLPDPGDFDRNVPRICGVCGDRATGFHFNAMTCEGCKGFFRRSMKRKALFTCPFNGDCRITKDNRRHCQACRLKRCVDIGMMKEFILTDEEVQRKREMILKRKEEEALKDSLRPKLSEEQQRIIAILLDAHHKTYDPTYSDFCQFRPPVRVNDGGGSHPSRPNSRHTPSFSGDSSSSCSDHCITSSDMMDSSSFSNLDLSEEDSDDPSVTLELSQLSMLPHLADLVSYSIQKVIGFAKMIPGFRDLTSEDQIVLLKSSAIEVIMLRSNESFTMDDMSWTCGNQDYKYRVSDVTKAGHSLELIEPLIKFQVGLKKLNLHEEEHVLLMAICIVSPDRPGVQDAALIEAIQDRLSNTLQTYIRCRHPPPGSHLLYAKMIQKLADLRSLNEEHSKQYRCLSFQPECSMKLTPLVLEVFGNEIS
#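 VDR–SRC2-3 interaction, FP format. Cmpds 23 nl via pintool, brief spin, 2 h ambient incubation.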
# GALK inh: inhibitors of human galactokinase. 270,000 tested, 0.007% active. Purified GALK, Kinase-Glo residual ATP luminescence. Potency, µM (titrated, usually from 57.5 µM), usual class: inhibitors
#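 Quantitative HTS: GALK 5 nM, ATP 35 uM, galactose 100 uM, 1 h room temperature, then luciferase-based ATP detection.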
# USP1-UAF1 inh: USP1/UAF1 (human) deubiquitinase inhibition. 390,000 tested, 0.23% active. AID 743255. O94782. recombinant USP1/UAF1, Ub-Rhodamine cleavage fluorescence. Potency, µM (series often up to 57.1 µM), hits mostly inhibitors; further: nearly all actives have a fitted effect of over 60% in size
#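 1 nM enzyme complex + cpd, 15 min RT; start with Ub-Rho 150nM final; kinetic fluorescence ex 480/em 540, 6 reads q60 s. Buffer 50mM HEPES pH 7.8, 0.5mM EDTA, 0.1 mg/ml BSA, 1mM TCEP, 0.01% Tween-20.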
# USP2a block: USP2a (human) protease inhibition; O75604; USP2 core, Ub-CHOP2 coupled fluorogenic reporter, 485/531; Potency, µM (top dose mostly 38.3 µM), usual class: inhibitors; 330,000 tested, 0.01% active; AID 463254
#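 Deubiquitinase activity read as fluorescence (485/531 nm) after Ub-CHOP2 cleavage activates the enterokinase reporter on its substrate; USP2 core 10nM, Ub-CHOP2 and substrate 25nM each, 30min compound preincubation then 60min RT; data normalized to NEM, curves fitted.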
# PLK1 PBD block: PLK1 (human) polo-box domain binding inhibition; P53350; Plk1 PBD binding of FITC phosphopeptide, fluorescence polarization; Potency, µM, usual class: inhibitors; 360,000 tested, 2.8% active; further: series mostly up to about 57 µM; nearly all actives have a fitted effect of over 65% in size
# Numbers stand for hits; - = inactive; ? = inconclusive; . = not tested or not shown. Unless noted, the call rests on the fitted dose curve; in most records, active means well fitted curve in the direction sought with a large enough effect; inconclusive means small, poorly fitted or top-dose-only effect, or another doubt; inactive means no such curve, though single readings can be large; an effect the other way counts as inactive or inconclusive.
SMILES,FBPA coupling cs,VDR inh,GALK inh,USP1-UAF1 inh,USP2a block,PLK1 PBD block
O=C(N/N=C\c1ccc(Br)o1)C1COc2ccccc2O1 (stereo unspecified),-,-,-,-,-,16.8µM
COCCNC(=O)c1ccccc1N(Cc1ccccc1)S(=O)(=O)c1ccc(C)cc1,-,-,-,-,-,27µM
Fc1ccc(-c2nnc3sc(C4COc5ccccc5O4)nn23)cc1 (stereo unspecified),-,-,-,-,-,-
Cc1cc(C)cc(NC(=O)CN(c2ccc(F)cc2)S(C)(=O)=O)c1,-,?,-,-,-,10.6µM
COc1ccccc1NS(=O)(=O)c1cc(NC(=O)c2ccc(NC(C)=O)cc2)ccc1N1CCOCC1,.,?,.,-,.,27µM
O=Cc1cn(-c2ccccc2)nc1-c1ccc(F)cc1,-,-,-,-,-,-
CC(=O)Nc1ccc(S(=O)(=O)N(C)CC(=O)OC(C)C(=O)N(C)C2CCCCC2)cc1 (stereo unspecified),.,-,-,-,-,?
O=C(C=Cc1ccccc1O)c1ccccc1O,.,?,.,-,.,?
O=C(Cn1nc2ccccc2n1)N/N=C/c1cc([N+](=O)[O-])ccc1O,-,-,-,-,-,7.5µM
COc1ccc(-c2csc(C(O)c3ccccc3)n2)cc1 (stereo unspecified),.,.,.,.,.,-
Cc1noc(C)c1-c1ccc2ncnc(NC3CC3)c2c1,-,-,.,.,.,.
Cc1ccc(CNC(=O)C2CCCN(c3nc(C)cc(C)n3)C2)cc1 (stereo unspecified),-,-,-,-,-,-
COC(=O)/C=C1\S/C(=N/N=C/c2ccc(Cl)cc2)NC1=O,-,-,-,-,-,29.9µM
Cc1c(/C=C/C(=O)c2cccs2)cnn1C,-,?,-,-,-,3.4µM
Cn1c(C(=O)NC2CCCC2)cc2c(=O)n(C)c3ccccc3c21,-,?,-,-,-,29.9µM
CCC1Nc2ncnc(N3CCOCC3)c2N(Cc2ccc(OC)cc2)C1=O (stereo unspecified),.,79.4µM,.,-,-,26.7µM
CCn1c2ccccc2c2cc(C#N)c(N)nc21,.,-,.,-,.,-
COc1ccccc1C(=O)Nc1cccc(NC(C)=O)c1,-,-,-,-,-,-
COc1ccc(CNC(=O)CCn2c(=O)c3cccn3c3ccc(F)cc32)cc1,.,?,-,-,-,26.7µM
COc1cc(/C=C2\SC(=S)N(CCCCC(=O)O)C2=O)ccc1OS(=O)(=O)c1ccc(C)cc1,.,?,.,?,-,29.9µM
Clc1ccc(OCCN2CCN(c3ncnc4sccc34)CC2)cc1,-,-,-,-,-,-
O=C(CCC1CCCC1)N1CCN(C(=O)COc2ccccc2)CC1,-,-,-,-,-,24µM
COCCCNC(=O)c1cn(C)c(=O)c2cc(OC)c(OC)cc12,-,-,-,?,-,-
COc1c(Cl)cc(Cl)cc1C(=O)Nc1ccc(NC(C)=O)cc1,-,-,-,-,-,-
Cc1ccc(OCCNCC(O)COc2ccccc2)cc1 (stereo unspecified),-,-,-,-,-,-
SMILES,FBPA coupling cs,VDR inh,GALK inh,USP1-UAF1 inh,USP2a block,PLK1 PBD block
CCCCCN1C2=NCCN2c2ccccc21,-,-,-,-,-,24µM
CCC(CC)c1nnc(NC(=O)CS(=O)(=O)c2ccc(C)cc2)s1,-,45µM,-,-,-,12µM
CCOC(=O)CNC(=O)CSc1nc(-c2cccc(C)c2)ns1,-,79µM,-,-,-,11µM
CCCCCCSc1ccc([C@@H]2[C@@H]3C(=O)N(CC)C(=O)[C@@H]3[C@]3(C(=O)OC)CCCCN23)cc1,.,-,.,-,-,-
c1csc(-c2nn3c(C4COc5ccccc5O4)nnc3s2)c1 (stereo unspecified),-,?,-,-,-,24µM
O=C(Oc1ccc2c3c(c(=O)oc2c1)CCCC3)c1ccco1,-,-,-,-,-,24µM
COC(=O)C1=C(C(=O)OC)C(c2ccc(OC)c(OC)c2)c2sc(=O)[nH]c2S1 (stereo unspecified),-,79µM,-,-,-,-
Nc1cc(S(=O)(=O)Nc2cc(Cl)ccc2Cl)ccc1N1CCCC1,-,-,-,-,-,29.9µM
CCOc1ccc(C2C(C#N)=C(N)SC(N)=C2C#N)c(OCC)c1,-37,?,-,-,-,-
